# Laboratory results from PubChem BioAssay (NCATS).
# Results filed as inconclusive are left out. Activity calls are given as the source filed them. Calls follow the shape of the dose curve; as a rule, active = well fitted cell-killing curve with a large enough effect; inconclusive = small, poorly fitted or top-dose-only effect, or effect the other way; inactive = flat fitted curve, though single readings scatter.
# System: Tov-21-G
# Assay: Primary qHTS to identify gynecologic anti-cancer compounds using libraries of approved drugs and bioactive compounds (AID 1345084); also: nearly all actives have a fitted effect of over 55% in size
# Conditions: Gynecologic cancer cell panel viability, ATPlite luminescence, 48 h; series mostly up to 57.5 µM; activity change, negative = cytotoxicity: at the top concentration
# How it was run: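 ATP-based viability (ATPlite), 1,000 cells/well, 16 h pre-incubation, 48 h compound at 37 C, 5% CO2, 15 min RT before read.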
# % is scaled to controls: 0 for no effect and ±100 for the full control effect; potency is read from the fitted curve at half-maximal effect.
SMILES,"activity change, negative = cytotoxicity",Potency
O=C(NCCCN1CCC2(CC1)OCc1ccccc12)[C@H]1CCCN1Cc1ccccc1,-8.29% (inactive),–
O=C(NCCN1CCC(n2c(=O)[nH]c3ccccc32)CC1)c1cc2cc(F)ccc2[nH]1,6.5% (inactive),–
CCCCCc1ccc(/C=C/C(=O)Nc2cc(Cl)ccc2C(=O)O)cc1,1.9% (inactive),–
CCCc1cc(C)n(C)c(=O)c1CN(C)C(=O)c1cc(-c2ccc(N3CCN(C(C)C)CC3)nc2)cc2c1cnn2C(C)C,10.3% (inactive),–
C=CC(C)(O)CC/C=C(/C)COC(=O)C(C)C1CCC(C)(C=C)O1 (configuration not stated),-25.6% [at 38.5 µM] (inactive),–
COc1c(C)cc(NC(=O)c2nn(Cc3ccc(F)cc3)c3c2CN(C(=O)c2ccc[nH]2)C[C@]3(C)C(N)=O)cc1C,11.9% [at 11.6 µM] (inactive),–
C=C1C(=O)O[C@@H]2C(OC(=O)/C(C)=C\C)/C(C)=C\C(=O)/C=C(\C)C[C@H](O)[C@@H]12 (some centres not stated),–,10 µM (active)
C[C@@]12C(=O)N(c3ccc(C(=O)Nc4cccc5cccnc45)cc3)C(=O)[C@@H]1[C@@H]1C=C[C@H]2C1,-10.4% (inactive),–
CC(=O)O[C@]1(C(C)=O)CC[C@H]2[C@@H]3CCC4=CC(=O)CCC4=C3[C@@H](c3ccc(N(C)C)cc3)C[C@@]21C,10.2% (inactive),–
CC(C)S(=O)(=O)NC[C@H](C)c1ccc(-c2ccc(CCNS(C)(=O)=O)cc2)cc1,-16.4% (inactive),–
Cc1ccc(C(C)C)c(O[C@@H]2O[C@H](CO)[C@@H](O)[C@H](O)[C@H]2O)c1,2.27% [at 38.5 µM] (inactive),–
CC(OC1OCCN(Cc2n[nH]c(=O)[nH]2)C1c1ccc(F)cc1)c1cc(C(F)(F)F)cc(C(F)(F)F)c1 (configuration not stated),-3.74% (inactive),–
